From ChEMBL document CHEMBL4513139, “CO-ADD screening of University of Strathclyde (UK) compounds”
Potency and affinity values are given separately.

Columns and labels:
Staphylococcus aureus = settings: Concentration 32 ug.mL-1; ASSAY_TEST Inhibition of Bacterial Growth; detection method Absorption (OD600); MEDIA CAMHB; plate type 384well; NBS; CORNING #3640; time 18 hr
Escherichia coli = settings: Concentration 32 ug.mL-1; ASSAY_TEST Inhibition of Bacterial Growth; detection method Absorption (OD600); MEDIA CAMHB; plate type 384well; NBS; CORNING #3640; time 18 hr

Structure (SMILES)	Inhibition (Staphylococcus aureus)	Inhibition (Escherichia coli)
CCOC(=O)c1cc(NC(=O)c2cc(NC(=O)c3nc(N)sc3CCC(C)C)cn2C)cn1C	16.22%	-10.89%
Cc1ncc(Cn2cc(CCO)nn2)c(N)n1	21.55%	-15.62%
COC(=O)CCC(=O)Nc1cc(C(=O)Nc2cc(C(=O)NCCC(=N)N)n(C)c2)n(C)c1.O=C(O)C(F)(F)F	0.86%	-6.39%
CC(=O)N(C(C)=O)c1cc(C(=O)Nc2cc(C(=O)NCCC(=N)N)n(C)c2)n(C)c1.O=C(O)C(F)(F)F	98.15%	6.79%
COC(=O)c1ccc(C(=O)Nc2cc(C(=O)Nc3cc(C(=O)NCCC(=N)N)n(C)c3)n(C)c2)cc1.O=C(O)C(F)(F)F	12.34%	-18.97%
CN(C)CCCNC(=O)c1cc(NC(=O)c2cc(NC(=O)c3cc(NC(=N)c4ccccc4)cn3C)cn2C)cn1C.O=C(O)C(F)(F)F.O=C(O)C(F)(F)F	0.44%	-15.33%
Cc1ncc(Cn2cc(CO)nn2)c(N)n1	15.8%	-17.13%
Cc1ncc(Cn2cc(CCCCO)nn2)c(N)n1	1.62%	-20.02%
COc1cccc(C(=N)Nc2cc(C(=O)Nc3cc(C(=O)Nc4cn(CCCN(C)C)cn4)n(C)c3)n(C)c2)c1.O=C(O)C(F)(F)F.O=C(O)C(F)(F)F	18.77%	-11.88%
Cn1cc(NC(=O)c2cc(NC(=O)c3cc(NC(=O)c4ccc(Cl)cc4Cl)cn3C)cn2C)cc1C(=O)NCCN1CCOCC1.O=C(O)C(F)(F)F	45.87%	-8.53%
COc1cccc(C(=N)Nc2cc(C(=O)Nc3cc(C(=O)Nc4cc(C(=O)NCCCN(C)C)n(C)c4)n(C)c3)n(C)c2)c1.O=C(O)C(F)(F)F.O=C(O)C(F)(F)F	-1.63%	-2.32%
CC(C)c1sc(N)nc1C(=O)Nc1cc(C(=O)NCCN2CCOCC2)n(C)c1.O=C(O)C(F)(F)F	4.82%	-3.07%
CC(=O)Nc1cc(C(=O)Nc2cc(C(=O)Nc3cc(C(=O)NCCCN(C)C)n(C)c3)n(C)c2)n(C)c1.O=C(O)C(F)(F)F	20.29%	-5.37%
COc1cccc(C(=N)Nc2cc(C(=O)Nc3cc(C(=O)NCCC(=N)N)n(C)c3)n(C)c2)c1.O=C(O)C(F)(F)F.O=C(O)C(F)(F)F	96.74%	3.74%
COc1cccc(C(=O)Nc2cc(C(=O)Nc3cc(C(=O)Nc4cn(CCCN(C)C)cn4)n(C)c3)n(C)c2)c1.O=C(O)C(F)(F)F	20.04%	-11.39%
Cc1ncc(CNc2ccccc2F)c(N)n1	17.82%	-3.65%
CC(=O)Nc1cc(C(=O)Nc2cc(C(=O)Nc3cc(C(=O)NCCCN(C)C)n(CCC(C)C)c3)n(C)c2)n(C)c1.O=C(O)C(F)(F)F	9.82%	-19.43%
Cn1cc(NC(=O)c2cc(NC(=O)CCC(=O)O)cn2C)cc1C(=O)NCCN1CCOCC1.O=C(O)C(F)(F)F	-10.46%	-3.43%
Cc1ncc(Cn2cc(CCCN)nn2)c(N)n1.Cl	14.19%	-28.01%
Cc1ncc(CNc2cccc(F)c2)c(N)n1	13.69%	3.54%
CC(C)CCc1sc(NC(=O)c2cc(NC(=O)c3ccc(/C=C/c4cc5ccccc5nc4On4nnc5ccccc54)cc3)cn2C)nc1C(=O)NCCN1CCOCC1.O=C(O)C(F)(F)F	-16.43%	-13.53%
COc1cccc(/C=C/c2ccc(C(=O)Nc3cc(C(=O)Nc4cc(C(=O)NCCN(C)C)n(C)c4)n(C)c3)cc2)c1.O=C(O)C(F)(F)F	98.95%	88.16%
Cn1cc(NC(=O)c2cc(NC(=O)c3ccc(/C=C/c4cccc(F)c4)cc3)cn2C)cc1C(=O)NCCN1CCOCC1.O=C(O)C(F)(F)F	33.99%	-7.74%
COCCOC1CCN(C(=O)c2cc(NC(=O)c3cc(NC(=O)c4ccc(/C=C/c5ccc(OC)cc5)cc4)cn3C)cn2C)CC1.O=S(=O)(O)O	99.55%	96.85%
COc1ccc(CC(=O)Nc2cc(C(=O)Nc3cc(C(=O)Nc4cn(CCCN(C)C)cn4)n(C)c3)n(C)c2)cc1.O=C(O)C(F)(F)F	6.27%	-5.32%
COC(=O)CCC(=O)Nc1cc(C(=O)Nc2cc(C(=O)NCCN3CCOCC3)n(C)c2)n(C)c1.O=C(O)C(F)(F)F	3.68%	-5.38%
CC(C)CCc1sc(N)nc1C(=O)Nc1cc(C(=O)Nc2cc(C(=O)NCCN3CCOCC3)n(C)c2)n(C)c1.O=C(O)C(F)(F)F	26.32%	-8.65%
COC(=O)CCC(=O)Nc1cc(C(=O)Nc2cc(C(=O)NCCCN(C)C)n(C)c2)n(C)c1.O=C(O)C(F)(F)F	5.2%	-12.96%

Structure (SMILES)	Inhibition (Staphylococcus aureus)	Inhibition (Escherichia coli)
CCOC(=O)c1cc(NC(=O)c2cc(NC(=O)c3nc(N)sc3C(C)C)cn2C)cn1C	29.56%	-5.15%
COc1cccc(C(=N)Nc2cc(C(=O)Nc3cc(C(=O)Nc4cc(C(=O)NCCCN5CCOCC5)n(C)c4)n(C)c3)n(C)c2)c1.O=C(O)C(F)(F)F.O=C(O)C(F)(F)F	26.72%	-6.36%
CC(C)CCn1cc(NC(=O)c2cc(NC(=O)c3cc(NC(=N)c4ccccc4)cn3C)cn2C)cc1C(=O)NCCCN(C)C.O=C(O)C(F)(F)F.O=C(O)C(F)(F)F	22.24%	-19.15%
CC(C)CCc1sc(NC(=O)c2cc(NC(=O)c3cc(NC(=O)c4ccc(C(=O)O)cc4)cn3C)cn2C)nc1C(=O)NCCCN(C)C.O=C(O)C(F)(F)F	8.57%	-17.53%
CCOC(=O)c1cc(NC(=O)c2cc(NC(=O)c3sc(N)nc3C(F)(F)F)cn2C)cn1C	23.52%	-5.76%
CC(C)n1cc(NC(=O)c2cc(NC(=O)c3cc(NC=O)cn3C(C)C)cn2C)cc1C(=O)NCCCN(C)C.O=C(O)C(F)(F)F	2.98%	-12.14%
COC(=O)c1ccc(C(=O)Nc2cc(C(=O)Nc3cc(C(=O)NCCN4CCOCC4)n(C)c3)n(C)c2)cc1.O=C(O)C(F)(F)F	12.57%	-5.56%
Cc1ncc(Cn2cc(CCC(=O)O)nn2)c(N)n1.O=C(O)C(F)(F)F	15.37%	-17.36%
CN(C)CCCNC(=O)c1cc(NC(=O)c2cc(NC(=O)c3ccc(C(=O)O)cc3)cn2C)cn1C.O=C(O)C(F)(F)F	10.82%	-6.1%
Cn1cc(NC(=O)c2cc(NC(=O)c3sc(N)nc3C(F)(F)F)cn2C)cc1C(=O)NCCC(=N)N.O=C(O)C(F)(F)F	-17.29%	-25.01%
CC(C)c1sc(N)nc1C(=O)Nc1cc(C(=O)Nc2cc(C(=O)NCCN3CCOCC3)n(C)c2)n(C)c1.O=C(O)C(F)(F)F	1.1%	-18.06%
CN(C)CCCNC(=O)c1cc(NC(=O)c2cc(NC(=O)c3cc(NC(=N)N)cn3C)cn2C)cn1C.O=C(O)C(F)(F)F.O=C(O)C(F)(F)F	14.94%	-3.99%
Cc1ncc(Cn2cc(CC(N)C(=O)O)nn2)c(N)n1.Cl (stereo not given)	-6.04%	-16.87%
CC(=N)Nc1cc(C(=O)Nc2cc(C(=O)Nc3cc(C(=O)NCCN4CCOCC4)n(C)c3)n(C)c2)n(C)c1.O=C(O)C(F)(F)F.O=C(O)C(F)(F)F	23.57%	-8.61%
CN(C)CCCNC(=O)c1cc(NC(=O)c2cc(NC(=O)c3cc4ccccc4cn3)cn2C)cn1C.O=C(O)C(F)(F)F	20.5%	-10.84%
CC(C)c1sc(NC(=O)c2cc(NC(=O)c3cc(NC(=O)c4cnc(Cl)c(Cl)c4)cn3C)cn2C)nc1C(=O)NCCCN(C)C.O=C(O)C(F)(F)F	50.09%	-19.66%
Cn1cc(NC(=O)c2cc(NC(=O)c3sc(N)nc3C(F)(F)F)cn2C)cc1C(=O)NCCN1CCOCC1.O=C(O)C(F)(F)F	12.04%	-24.64%
Cc1ccc(S(=O)(=O)NCCc2cn(Cc3cnc(C)nc3N)nn2)cc1	16.06%	-13.92%
Cc1ncc(CNc2ccc(C(C)(C)C)cc2)c(N)n1	-2.14%	-7.27%
CN(C)CCCNC(=O)c1cc(NC(=O)c2cc(NC(=O)CCC(=O)O)cn2C)cn1C.O=C(O)C(F)(F)F	5.68%	-8.32%
CC(C)CCc1sc(NC(=O)c2cc(NC(=O)c3ccc(/C=C/c4cc5ccccc5nc4Cl)cc3)cn2C)nc1C(=O)NCCN1CCOCC1.O=C(O)C(F)(F)F	1.02%	-19.26%
COCCOC1CCN(C(=O)c2cc(NC(=O)c3cc(NC(=O)c4ccc(/C=C/c5cnc6ccccc6c5)cc4)cn3C)cn2C)CC1	5.5%	7.07%
Cc1ncc(Cn2cc(CCCO)nn2)c(N)n1	13.2%	-17.2%
CCOC(=O)CCC(NC(=O)c1ccc(NCc2cn(Cc3cnc(C)nc3N)nn2)cc1)C(=O)OCC (stereo not given)	-1.1%	-21.48%
COC(=O)c1ccc(C(=O)Nc2cc(C(=O)Nc3cc(C(=O)NCCCN(C)C)n(C)c3)n(C)c2)cc1.O=C(O)C(F)(F)F	-1.58%	-9.36%
Cc1ncc(CO)c(N)n1	1.81%	-19.21%
CC(C)CCc1sc(NC(=O)c2cc(NC(=O)c3cc(NC(=O)CCC(=O)O)cn3C)cn2C)nc1C(=O)NCCCN(C)C.O=C(O)C(F)(F)F	3.82%	-16.63%
